Results from article PMC4081100, “A DNA-binding-site landscape and regulatory network analysis for NAC transcription factors in Arabidopsis thaliana”.

Tests used:
Assay in all cases: universal protein binding microarray (PBM); transcription factors of Arabidopsis thaliana; high values mean tight binding
GST-NTL6(1-168) = GST-NTL6(1-168) (Arabidopsis thaliana, UniProt Q9SCK6 1-168); settings: protein: recombinant; tags: GST; chain copies: 2; dsDNA, one strand shown
In short: (§1)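 Binding is expressed as the normalised enrichment score (E-score). Proteins carrying a GST tag, whether NAC-domain, full-length or DNA-binding-domain forms, were induced in cells, and zinc acetate was added for zinc-finger proteins. After purification on glutathione–Sepharose 4B and quantification by A280 or anti-GST western blot, each was applied in duplicate at 200 to 500 nM final to custom all-10-mer Agilent 4 × 180K arrays made double-stranded by primer extension. Gapped and ungapped 8-mers were scored.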

GST-ANAC055(1-171) = biological target: T1, GST-ANAC055(1-171) (Arabidopsis thaliana, UniProt Q9LDY8 1-171); settings: protein: recombinant; tags: GST; chain copies: 2; dsDNA, one strand shown
T1 sequence: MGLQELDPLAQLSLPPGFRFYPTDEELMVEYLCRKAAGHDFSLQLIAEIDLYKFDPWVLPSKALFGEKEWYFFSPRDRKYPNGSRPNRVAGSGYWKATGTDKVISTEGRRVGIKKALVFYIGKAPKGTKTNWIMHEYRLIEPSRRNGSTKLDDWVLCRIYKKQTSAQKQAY
In short: as §1

GST-ATAF1 NAC domain = biological target: T2, GST-ATAF1 NAC domain (Arabidopsis thaliana, UniProt Q39013 7-158); settings: protein: recombinant; tags: GST; chain copies: 2; dsDNA, one strand shown
T2 sequence: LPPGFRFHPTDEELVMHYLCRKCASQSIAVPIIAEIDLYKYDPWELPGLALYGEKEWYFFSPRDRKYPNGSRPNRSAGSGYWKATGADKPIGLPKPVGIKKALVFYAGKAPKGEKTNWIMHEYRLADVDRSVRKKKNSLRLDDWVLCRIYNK
In short: as §1

[1] = biological target: T3, GST-ANAC092(1-285) full length (Arabidopsis thaliana, UniProt Q9FKA0 1-285); settings: protein: recombinant; tags: GST; chain copies: 2; dsDNA, one strand shown
T3 sequence: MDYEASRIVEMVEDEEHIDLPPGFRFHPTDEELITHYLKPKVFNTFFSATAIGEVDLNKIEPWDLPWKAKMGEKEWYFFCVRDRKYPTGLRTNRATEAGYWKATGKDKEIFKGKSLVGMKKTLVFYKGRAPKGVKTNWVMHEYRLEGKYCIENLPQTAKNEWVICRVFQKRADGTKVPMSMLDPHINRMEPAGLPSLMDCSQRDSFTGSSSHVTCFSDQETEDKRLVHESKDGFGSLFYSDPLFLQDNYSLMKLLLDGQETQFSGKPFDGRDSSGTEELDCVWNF
In short: as §1

GST-NST2(1-184) = biological target: T4, GST-NST2(1-184) (Arabidopsis thaliana, UniProt Q9M274 1-184); settings: protein: recombinant; tags: GST; chain copies: 2; dsDNA, one strand shown
T4 sequence: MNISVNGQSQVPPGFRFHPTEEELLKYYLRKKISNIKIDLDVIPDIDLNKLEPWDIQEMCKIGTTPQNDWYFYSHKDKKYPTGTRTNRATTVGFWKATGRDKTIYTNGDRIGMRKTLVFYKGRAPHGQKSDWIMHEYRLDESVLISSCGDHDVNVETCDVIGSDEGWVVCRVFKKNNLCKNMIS
In short: as §1

GST-VND3 NAC domain = biological target: T5, GST-VND3 NAC domain (Arabidopsis thaliana, UniProt Q9FH59 12-162); settings: protein: recombinant; tags: GST; chain copies: 2; dsDNA, one strand shown
T5 sequence: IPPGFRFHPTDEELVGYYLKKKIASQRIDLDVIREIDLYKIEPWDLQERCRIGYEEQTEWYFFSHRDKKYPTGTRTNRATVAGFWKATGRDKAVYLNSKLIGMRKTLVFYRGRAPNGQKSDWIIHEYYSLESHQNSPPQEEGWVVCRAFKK
In short: as §1

GST-WRKY1(266-371) = GST-WRKY1(266-371) (Arabidopsis thaliana, UniProt Q9SI37 266-371); settings: protein: recombinant; tags: GST; dsDNA, one strand shown
Sequence of GST-WRKY1(266-371) (Q9SI37 266-371): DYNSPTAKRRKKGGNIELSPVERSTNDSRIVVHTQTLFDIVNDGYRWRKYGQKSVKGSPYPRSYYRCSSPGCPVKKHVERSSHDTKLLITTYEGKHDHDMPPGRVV
In short: as §1

GST-NAP(1-166) = biological target: T6, GST-NAP(1-166) (Arabidopsis thaliana, UniProt O49255 1-166); settings: protein: recombinant; tags: GST; chain copies: 2; dsDNA, one strand shown
T6 sequence: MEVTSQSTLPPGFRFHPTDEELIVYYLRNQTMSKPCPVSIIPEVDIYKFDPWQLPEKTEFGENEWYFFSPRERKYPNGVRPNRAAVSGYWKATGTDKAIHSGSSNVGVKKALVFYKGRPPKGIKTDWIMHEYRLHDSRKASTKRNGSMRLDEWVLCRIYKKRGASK
In short: as §1

GST-VND7 NAC domain = biological target: T7, GST-VND7 NAC domain (Arabidopsis thaliana, UniProt Q9C8W9 9-158); settings: protein: recombinant; tags: GST; chain copies: 2; dsDNA, one strand shown
T7 sequence: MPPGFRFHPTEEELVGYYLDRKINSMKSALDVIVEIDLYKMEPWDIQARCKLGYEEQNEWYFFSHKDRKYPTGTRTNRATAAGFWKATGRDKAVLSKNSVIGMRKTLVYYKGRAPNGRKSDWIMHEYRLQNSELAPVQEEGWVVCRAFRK
In short: as §1

GST-ANAC092(1-176) = biological target: T8, GST-ANAC092(1-176) (Arabidopsis thaliana, UniProt Q9FKA0 1-176); settings: protein: recombinant; tags: GST; chain copies: 2; dsDNA, one strand shown
T8 sequence: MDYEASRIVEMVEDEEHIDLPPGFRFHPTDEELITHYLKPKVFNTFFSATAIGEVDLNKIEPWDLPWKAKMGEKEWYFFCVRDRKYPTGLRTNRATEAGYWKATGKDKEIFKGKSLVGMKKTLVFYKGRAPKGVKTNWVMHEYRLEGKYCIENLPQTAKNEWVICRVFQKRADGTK
In short: as §1

GST-NTL8 NAC domain = biological target: T9, GST-NTL8 NAC domain (Arabidopsis thaliana, UniProt Q9XIN7 14-156); settings: protein: recombinant; tags: GST; chain copies: 2; dsDNA, one strand shown
T9 sequence: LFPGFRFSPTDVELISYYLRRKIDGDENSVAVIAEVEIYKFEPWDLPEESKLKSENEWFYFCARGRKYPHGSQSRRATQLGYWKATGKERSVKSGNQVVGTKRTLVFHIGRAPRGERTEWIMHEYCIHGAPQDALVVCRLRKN
In short: as §1

GST-ANAC019 NAC domain = biological target: T10, GST-ANAC019 NAC domain (Arabidopsis thaliana, UniProt Q9C932 14-162); settings: protein: recombinant; tags: GST; chain copies: 2; dsDNA, one strand shown
T10 sequence: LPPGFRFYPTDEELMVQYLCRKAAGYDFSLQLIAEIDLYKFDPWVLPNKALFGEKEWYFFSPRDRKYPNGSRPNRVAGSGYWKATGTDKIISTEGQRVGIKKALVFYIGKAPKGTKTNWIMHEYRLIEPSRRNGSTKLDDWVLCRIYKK
In short: as §1

Sequence of GST-NTL6(1-168) (Q9SCK6 1-168): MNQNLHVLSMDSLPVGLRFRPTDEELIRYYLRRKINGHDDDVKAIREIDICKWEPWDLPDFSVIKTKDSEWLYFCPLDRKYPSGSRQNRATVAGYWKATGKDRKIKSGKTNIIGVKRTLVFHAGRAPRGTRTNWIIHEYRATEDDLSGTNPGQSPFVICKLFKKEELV

Sequence	binding signal (GST-NTL6(1-168))	binding signal (GST-ANAC055(1-171))	binding signal (GST-ATAF1 NAC domain)	binding signal [1]	binding signal (GST-NST2(1-184))	binding signal (GST-VND3 NAC domain)	binding signal (GST-WRKY1(266-371))	binding signal (GST-NAP(1-166))	binding signal (GST-VND7 NAC domain)	binding signal (GST-ANAC092(1-176))	binding signal (GST-NTL8 NAC domain)	binding signal (GST-ANAC019 NAC domain)
TTCGTCAA	0.0728 E-score	0.0829 E-score	0.106 E-score	0.0695 E-score	0.0662 E-score	0.0782 E-score	0.437 E-score	–	–	–	–	–
GTCAAATA	0.0593 E-score	0.0664 E-score	0.141 E-score	–	–	0.0795 E-score	0.461 E-score	0.0873 E-score	0.139 E-score	–	–	–
AGAGGGAA	0.178 E-score	0.0527 E-score	0.0736 E-score	–	–	0.0709 E-score	–	0.111 E-score	0.0972 E-score	0.114 E-score	0.447 E-score	–
ACACGGTA	–	0.265 E-score	0.21 E-score	0.443 E-score	0.202 E-score	0.227 E-score	–	0.234 E-score	0.123 E-score	0.437 E-score	–	0.286 E-score
ATAGTCAA	–	0.122 E-score	0.263 E-score	0.12 E-score	0.146 E-score	0.211 E-score	0.473 E-score	0.0851 E-score	0.12 E-score	–	–	–
CATGGTCA	–	–	–	–	–	0.0588 E-score	0.443 E-score	–	–	–	–	–
AATGGTCA	0.0526 E-score	–	–	–	–	0.0734 E-score	0.434 E-score	–	–	–	–	–
AGAGTCAA	–	–	–	–	0.0818 E-score	0.0953 E-score	0.48 E-score	–	0.0931 E-score	–	–	0.108 E-score
TACAGTCA	–	0.0559 E-score	0.107 E-score	0.131 E-score	–	0.167 E-score	0.404 E-score	–	0.0649 E-score	–	0.0899 E-score	0.109 E-score
AATAGTCA	–	0.0507 E-score	0.061 E-score	0.113 E-score	0.0657 E-score	0.178 E-score	0.413 E-score	–	0.143 E-score	–	–	–
CTTGACTC	–	–	0.0754 E-score	–	–	0.0677 E-score	0.466 E-score	–	–	0.0601 E-score	–	–
